Experimental findings from PubChem BioAssay (NCI) are described below.

The panel holds about 83,000 compounds, 20% with a hit somewhere; the sample as a whole holds those more often.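 Method: cells in 96-well plates; compound added at one concentration; 48 h incubation; percent growth measured; values under 10 scored active.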 Calls of active or inactive are those of the source.

For one experiment, the system named is NCI-H522 lung. The experiment in a line: NCI-60 one-dose screen, 48 h (100 = growth as untreated, 0 = no growth, -100 = all killed). To be noted: 10 µM unless noted.
As to `COC(=O)c1cccc(NC2=C(Cl)C(=O)c3nc(C)ccc3C2=O)c1`, the growth was 65.1% (inactive). Same read-out and setting: for `O=C1Nc2cc(Cl)ccc2/C1=C\c1ccc(OCc2ccccc2)cc1` the value was 99.8% (inactive). Still for that read-out and setting: for `Cc1ccc(-c2csc(N/N=C/c3cccs3)n2)cc1` the value was 73.3% (inactive); for `O=[N+]([O-])c1ccc(NC(=S)NNC(=S)Nc2ccc(Br)cc2)cc1`, 81.1% (inactive).

The next experiment has as its system A549/ATCC NSCLC. Described as above. To be noted: 10 µM unless noted.
With `C/C(=C(\c1ccc(O)cc1)c1ccc(OCCN2CCCCCC2)cc1)c1ccc(Cl)cc1`, the growth was -72.4% (active). With `COc1ccc(C(=O)c2c(N)c(C#N)cn2-c2ccc(Cl)cc2Cl)cc1`, the growth is 93.4% (inactive). The same measure, in the same setting: for `COc1ccc(-c2c(C(N)=O)c(N)n(Cc3nc4ccccc4[nH]3)c(=O)c2C#N)c(OC)c1` the value was 102% (inactive); for `CN1CCC[C@]2(C)[C@H]3CC[C@@H]4[C@@H]5[C@H]6OC[C@@]5(CCC6(C)C)CC[C@@]4(C)[C@]3(C)CC[C@H]2C1(C)C`, 71.7% (inactive); for `CN1CCN(Cc2ccc(/C=N/Nc3ccnc4cc(Cl)ccc34)cc2)CC1`, 83.7% (inactive).

Turning to `O=C1Nc2ccccc2/C1=C/c1ccc(OCC(=O)c2ccccc2)cc1`, the growth is 99.5% (inactive). The same measure, in the same setting: for `CC1=C(C)C(=O)C(Nc2ccc3c(c2)OCCO3)=C(Br)C1=O` the value was 107% (inactive); for `CN1CCN(Cc2ccc(NC(=O)c3cncc(C#Cc4cnc5ccc(NCCO)nn45)c3)cc2C(F)(F)F)CC1`, 1.34% (active); for `Cc1ccc(-c2csc(N/N=C/c3cccs3)n2)cc1`, 84.2% (inactive).

As to `O=[N+]([O-])c1ccc(NC(=S)NNC(=S)Nc2ccc(Br)cc2)cc1`, the growth is 83.9% (inactive).

Another experiment deals with 786-0 renal. Described as above. To be noted: 10 µM unless noted.
Turning to `NC(=O)n1c(=O)n(-c2cccc(C(F)(F)F)c2)c(=O)c2cc(-c3ccc(F)cc3F)ccc21`, the growth was 45% (inactive). In the case of `O=C1CSC(c2cn(-c3ccccc3)nc2-c2ccc(Cl)cc2)N1c1ccccc1` (stereo unspecified), the growth was 106% (inactive). For `COc1ccc(/C=N/NC(=O)CSc2nc(-c3cnccn3)cc(-c3cccs3)c2C#N)cc1`, the growth was 22.6% (inactive). Turning to `C#Cc1cc(OC)c(C(=O)Nc2ccc(F)cc2C(=O)Nc2cccc(S(=O)(=O)C(F)(F)F)c2)cn1`, the growth is -78.7% (active).

Take `CN1c2ccccc2Sc2cc(/C=N/Nc3ccnc4cc(Cl)ccc34)ccc21`: the growth was 89.3% (inactive).

Turning to `O=C(/C=C/c1cccc(F)c1)c1cccc(OCCCOc2cccc(C(=O)/C=C/c3cccc(F)c3)c2)c1`, the growth was 51% (inactive). As for `CN1CCN(Cc2ccc(NC(=O)c3cncc(C#Cc4cnc(N)nc4)c3)cc2C(F)(F)F)CC1`, the growth is 40% (inactive). The same measure, in the same setting: for `O=C(CSc1nc2ccccc2c(=O)n1-c1ccc(Cl)c(Cl)c1)Nc1ccc(S(=O)(=O)Nc2ccc(Cl)nn2)cc1` the value was 98.9% (inactive). Regarding `Cc1[nH]c(C(=O)Nc2ccc(C(N)=O)cc2N2CCOC(C)C2)c(Cl)c1Cl` (stereo unspecified), the growth was 92.9% (inactive). Still for that read-out and setting: for `N#Cc1nc(-c2ccccc2)oc1N1CCC(C2(C(F)(F)F)N=N2)CC1` the value was 101% (inactive). On the same count and under the same terms, for `C/C(=C(\c1ccc(O)cc1)c1ccc(OCCN2CCCCCC2)cc1)c1ccc(Cl)cc1` the value was -77.4% (active); for `COc1ccc(C(=O)c2c(N)c(C#N)cn2-c2ccc(Cl)cc2Cl)cc1`, 103% (inactive). Still for that read-out and setting: the same measure for `C#C[C@]1(O)CC[C@H]2[C@@H]3CC=C4c5sc(Nc6cccc(F)c6)nc5CC[C@]4(C)[C@H]3CC[C@@]21C`: 2.62% (active); for `C[C@@H]1OCC2(CCN(c3cnc(C(=O)Nc4cc(F)cc5cccnc45)cn3)CC2)[C@@H]1N`: 71.3% (inactive). Consider `Cn1c(SCC(=O)c2ccc(F)cc2)nc2ccccc2c1=O`, for which the growth is 96.8% (inactive). As to `O=C(CCCCCC/C=C\c1csc(Br)n1)NO`, the growth is 104% (inactive). As to `COc1ccc(-c2cc(-c3ccc(N4CCOCC4)cc3)n3c(n2)nc2ccccc23)cc1OC`, the growth was 84.7% (inactive). Same read-out and setting: for `CN(C)c1cccc2c(S(=O)(=O)Nc3cccc(-c4csc(NC(=O)CCCCCN5CCN(CCO)CC5)n4)c3)cccc12` the value was 77.5% (inactive); for `O=c1nc(Nc2ccc([N+](=O)[O-])cc2O)sc2ccccc12`, 37.7% (inactive); for `CCc1cc(OC(=O)N2CCC(N3CCCCC3)CC2)ccc1Nc1cc(-c2ccc(-n3cccn3)cc2)[nH]n1`, 58% (inactive).

For `COc1ccc(-c2c(C(N)=O)c(N)n(Cc3nc4ccccc4[nH]3)c(=O)c2C#N)c(OC)c1`, the growth was 103% (inactive). Same read-out and setting: the same measure for `CCOC(=O)Nc1ccc2c(ccn2C(=O)c2cccc(F)c2)c1`: 57.5% (inactive).
